GPR151 ag – human GPR151 activation. Q8TDV0. PathHunter beta-arrestin GPR151 cells, luminescence. activation, % at 11.2 µM. actives 1% (n = 650,000). AID 1508602; in the data active means activation above about 4.9%;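 further: 0% = median of compound wells and 100% = cells with positive control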
Target sequence (Q8TDV0 whole entry, looked up): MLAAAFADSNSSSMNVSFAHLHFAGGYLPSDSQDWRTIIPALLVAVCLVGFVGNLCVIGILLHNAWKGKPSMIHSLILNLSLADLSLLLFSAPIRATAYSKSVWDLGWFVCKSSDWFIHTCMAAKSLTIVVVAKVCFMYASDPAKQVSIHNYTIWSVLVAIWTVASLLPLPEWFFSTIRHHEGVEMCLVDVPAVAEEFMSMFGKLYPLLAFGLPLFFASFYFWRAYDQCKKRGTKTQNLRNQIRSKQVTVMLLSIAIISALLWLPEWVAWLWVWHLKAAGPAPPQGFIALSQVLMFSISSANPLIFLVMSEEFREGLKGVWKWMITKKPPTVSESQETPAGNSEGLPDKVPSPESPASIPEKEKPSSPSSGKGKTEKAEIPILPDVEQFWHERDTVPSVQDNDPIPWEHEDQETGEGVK
TEAD-YAP inh – TEAD-YAP interaction inhibition | HEK-TIYL cells, TEAD-Gal4/YAP UAS-luciferase luminescence | inhibition, % at 9.12 µM | actives 1.4% (n = 640,000) | AID 1259422; in the data active means inhibition above about 32%;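 further: 0% = median of test compound wells and 100% = reference inhibitor wells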
FBW7 activator – activators of human E3 ligase FBW7; Q969H0; AlphaScreen FBW7–phospho-cyclin E peptide binding, activator screen; normalized activity (activation), % at 26.1 µM; actives 0.13% (n = 650,000); in the data active means normalized activity above about 1.9%;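 further: purified mutant Fbw7 with reduced substrate affinity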
MITF inh – inhibitors of human MITF; O75030; AlphaScreen MITF homodimerization, bead proximity signal; inhibition, % at 2.6 µM; actives 0.91% (n = 650,000); AID 1259374; in the data active means inhibition above about 50%;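 further: 0% = vehicle wells with protein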
MITF confirm – human MITF inhibition, confirmation. actives 16% (n = 4,700). AlphaScreen MITF homodimerization, biotin/His-MITF beads. shares compounds with MITF inh. inhibition, % at 2.6 µM;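 active means inhibition above a cutoff derived from the DMSO control wells, cut at about 28% in these data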;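 further: 0% = MITF dimer wells with DMSO only; inhibitors lower the bead chemiluminescence by keeping MITF from dimerizing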
AlphaScreen DR – AlphaScreen optical interference, dose response counter-screen; shares compounds with MITF inh; AlphaScreen optical interference counterscreen, cell-free; AID 1259373; actives 6% (n = 480); IC50, µM; call rule not given here
AS interf ctr – AlphaScreen optical interference, counter-screen | inhibition, % at 2.6 µM | LysRS AlphaScreen counterscreen, signal interference, triplicate | AID 1259376 | actives 7.6% (n = 4,700) | shares compounds with MITF inh;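 active means inhibition above a cutoff derived from the DMSO control wells, cut at about 30% in these data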
The depositor's hits bear a star; / = no result shown; ! = not active in a repeat. Shown are actives, neighbours in structure and some others; about 3.5% of the full set was active somewhere.

SMILES	GPR151 ag	TEAD-YAP inh	FBW7 activator	MITF inh	MITF confirm	AS interf ctr	others
COc1cc(CN2CCN(Cc3ccc(Cl)cc3)CC2)cc(OC)c1	-1.8	1.0	-0.1	84.3*	0.3	-1.3
CCOC(=O)N1CCN(c2c(NCCN3CCCCCC3)c(=O)c2=O)CC1	1.8	-8.9	0.0	-1.8	/	/
O=C1NC(=O)C(=Cc2ccc(-c3ccc(SC(F)F)cc3)o2)C(=O)N1	0.3	-6.5	-0.3	-1.8	/	/
CCCOC(=O)C(C)Nc1n[nH]c(=S)[nH]c1=O (configuration not stated)	-0.5	-3.4	-0.8	55.1*	-1.4	20.1
Cc1cc(=O)[nH]c(N/N=C/c2c3ccccc3cc3ccccc23)n1	-1.7	-1.2	-0.3	50.6*	23.6	-4.4
CCC(C)NCCOCCOc1ccc(Cl)cc1Br (configuration not stated)	-0.6	-2.8	0.1	-2.3	/	/
FC(F)(F)c1ccc(CN2CCN(Cc3cccnc3)CC2)cc1	1.1	-13.4	-0.2	80.8*	-6.5	-6.5
O=C1CCCCC1CNc1cccc(C(F)(F)F)c1 (configuration not stated)	-1.0	4.2	0.0	74.2*	3.8	17.5
CCN1CCN(CCOc2ccccc2[N+](=O)[O-])CC1	-0.9	10.2	-0.1	74.8*	15.0	15.7
O=C1CC(N2CCN(S(=O)(=O)c3ccccc3F)CC2)C(=O)N1c1ccccc1F (configuration not stated)	-0.9	1.2	-0.3	79.5*	-14.2	4.0
O=C(c1ccoc1)N1CCC(c2ccnc(-c3ccccc3)n2)CC1	-0.5	-0.6	-0.1	1.2	/	/
Cn1cccc1CN1CCN(Cc2ccccc2)CC1	1.2	7.5	-0.3	69.7*	7.1	19.6
O=C(N/N=C/c1cc(Br)cc([N+](=O)[O-])c1O)c1cccc2ccccc12	0.4	0.4	0.7	6.7	/	/
O=[N+]([O-])c1cccc(/C=N/NC2=Nc3cccc4cccc2c34)c1	-0.9	-34.7	-0.2	15.0	/	/
COc1ccc(CN2CCN(Cc3cccc(Br)c3)CC2)cc1OC	0.1	-5.4	0.0	40.0	/	/
COc1cccc(OC)c1C(=O)N1CCN(Cc2ccccc2C)CC1	-0.7	0.5	0.3	71.2*	7.6	-6.4
CCOc1ccc(CCNS(=O)(=O)c2cc(C3=NNC(Nc4ccc(OCC(N)=O)cc4)c4ccccc43)ccc2C)cc1OCC (configuration not stated)	-1.5	0.4	0.0	-5.0	/	/
COc1cccc(CN2CCN(C(=O)c3cccc(OC)c3OC)CC2)c1	-0.5	5.1	-0.2	53.9*	9.2	6.9
CCN(CC)Cc1ccc(C(=O)NCc2cnc3ccccc3c2)c(=O)[nH]1	0.9	10.5	-0.1	-8.0	/	/
N#Cc1ccc(Nc2ncc(Cl)c(Nc3ccccc3C(N)=O)n2)cc1	-0.5	26.5	0.1	13.6	/	/
Cc1ccc(NC(=O)c2ccc(Oc3ccc([N+](=O)[O-])cc3)cc2)c(C(=O)O)c1	-1.2	-6.3	0.0	6.3	/	/
COc1ccc2oc(=O)c(C(=O)Nc3ccc(C)cc3Br)cc2c1	0.8	1.2	-0.1	-0.8	/	/
O=C(O)C1CC(=O)N(CCN2CC(C(=O)O)CC2=O)C1 (configuration not stated)	0.0	3.5	0.2	11.8	/	/
Cc1nc(-c2cccc(NC(=O)CCCn3cnc(-c4ccc(F)cc4)cc3=O)c2)cs1	-2.3	7.5	-0.1	-6.4	/	/
O=C(c1ccc([N+](=O)[O-])cc1)N1CCN(Cc2ccccn2)CC1	-0.2	3.0	0.0	64.0*	-10.1	-5.3
SMILES	GPR151 ag	TEAD-YAP inh	FBW7 activator	MITF inh	MITF confirm	AS interf ctr	others
Cc1sc(NC(=O)c2ccco2)nc1-c1ccc(Br)cc1	0.2	-12.9	0.2	10.6	/	/
CC1CCCN(S(=O)(=O)c2cc(C(=O)O)ccc2Cl)C1 (configuration not stated)	2.7	7.8	-0.1	-11.7	/	/
COc1ccc(CC(=O)NNC(=O)COc2ccc3ccccc3c2)cc1OC	0.9	2.3	0.1	1.5	/	/
COC(=O)c1ccccc1NC(=O)/C(C#N)=C/c1cc(Cl)c(OC)c(OC)c1	0.8	6.6	0.1	53.3*	2.8	3.9
Cc1ccc(NC(=O)CN(Cc2ccccc2)S(=O)(=O)c2ccc(Br)cc2)cc1C	0.1	-7.5	0.1	58.8*	-1.6	4.6
O=C1N=c2ccc([N+](=O)[O-])cc2=C1c1sc(NS(=O)(=O)c2ccccc2)nc1O	0.0	8.0	-0.3	64.2*!	11.1	23.1
COc1ccc(CCNc2ncnc3c2cnn3C)cc1OC	-0.3	13.5	-0.1	-2.7	/	/
CC(=O)N(C)c1ccc(OCC(O)CN2CCN(c3ccccn3)CC2)cc1 (configuration not stated)	-0.9	-1.1	-0.2	65.2*	6.3	13.2
Clc1ccc(-c2csc3ncnc(NCCCN4CCOCC4)c23)cc1	1.1	-2.3	0.1	96.4*	-13.5	-4.8
Cc1ccc(NC(=O)/C(C#N)=C/c2c(Oc3ccc(F)cc3)nc3ccccn3c2=O)cc1	-0.2	-4.2	-0.1	-3.7	/	/
CCC1CN(CCNC(=O)Cn2nc3ccccc3n2)Cc2cc(OC)ccc2O1 (configuration not stated)	-0.4	6.3	-0.2	20.1	/	/
COc1ccc(C(C)(C)C)cc1NC(=O)CSc1nnnn1C	-1.4	-9.0	0.0	9.5	/	/
CN(C)c1ccc(NC(=S)Nc2ccccn2)cc1	4.3	-48.5	-0.1	71.2*	9.4	26.9
CN1CCC(N(C)C/C=C/c2ccccc2[N+](=O)[O-])CC1	0.2	3.5	0.1	18.1	/	/
CCN(CC)c1ccc2cc(-c3nc(-c4ccccc4)cs3)c(=O)oc2c1	-0.3	10.2	0.2	-13.7	/	/
Cc1ccccc1OCCNCC(C)O (configuration not stated)	0.5	1.4	0.3	53.4*	3.6	9.4
N#CC1=C(N)Oc2c(ccc3cccnc23)C1c1ccc(Br)cc1 (configuration not stated)	-1.1	17.4	-1.0	12.4	/	/
Cc1cc(N2CCCCC2)nc2ccc(NC(=O)c3cccnc3)cc12	0.2	-5.8	0.6	52.8*	-7.3	-0.2
COc1ccc(CN2CCN(CCOCCOc3ccccc3)CC2)c(OC)c1OC	0.2	6.3	-0.6	75.1*	-11.6	-3.0
CCC(=O)Nc1ccc2oc(-c3cccc(I)c3)nc2c1	-3.2	-18.3	-0.1	6.3	/	/
Cc1ccc(C)c(Cn2c(NCCNC(=O)C3CCC3)nc3c2c(=O)n(C)c(=O)n3C)c1	0.0	8.1	-0.1	73.1*	3.7	13.1
CS(=O)(=O)N1CCN(C(=O)c2cccnc2)CC1	0.7	4.8	0.1	8.2	/	/
N#Cc1cc([N+](=O)[O-])ccc1NC(=O)COC(=O)c1cc(-c2ccco2)nc2ccccc12	1.7	3.1	0.2	50.6*	41.1*	-2.6	AlphaScreen DR=>7.03
C=CCc1cc(OC)ccc1OCCCCn1ccnc1	-1.5	4.4	0.0	78.1*	8.7	10.5
COc1cc(C)ccc1OCCCN1CC(C)OC(C)C1 (configuration not stated)	0.2	-11.1	0.1	45.2	/	/
O=C(/C=C/c1ccco1)NC(=S)Nc1ccc(Cl)c(C(=O)O)c1	0.1	-1.8	-0.2	75.6*	64.2*	10.5	AlphaScreen DR=>6.48
COc1ccc(/C=N/NC(=O)C(=O)NC(C)c2ccccc2)c(OC)c1 (configuration not stated)	1.4	-6.1	-0.1	-3.8	/	/
